For experiment [1], the target named is Thyrotropin receptor (Homo sapiens) (UniProt P16473). Briefly: qHTS assay to identify small molecule antagonists of the thyroid stimulating hormone receptor (TSHR) signaling pathway (AID 1259385; calls by dose curve; also: nearly all actives have a fitted effect of over 20% in size; also: potency is read from the fitted curve at half-maximal effect). In outline: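 Antagonist mode: compound-treated TSHR-expressing HEK293 cells were stimulated with 1.5 ng/mL TSH (final) in presence of Ro20-1724 for 30 min at RT. HTRF cAMP detection after 1 h; each compound tested at 15 concentrations, triplicate.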
On the technique in general: qHTS replaces the single test concentration by a dilution series.

Experiment [2] in a line: qHTS assay to identify small molecule agonists of the estrogen receptor alpha (ER-alpha) signaling pathway in the presence of an antagonist - cell viability counter screen (AID 1259386). Also: series mostly up to about 92 µM; nearly all actives have a fitted effect of over 30% in size. In outline:
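Compounds tested at 15 concentrations for 22 h at 37C alongside 10.0nM (final) ICI-182,780 antagonist, in VM7Luc4E2 cells grown in phenol red-free, charcoal-stripped medium. Viability read by CellTiter-Fluor fluorescence after 1 h reagent incubation.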

The target in experiment [3] is Progesterone receptor (Homo sapiens) (UniProt P06401). Briefly: qHTS assay to identify small molecule agonists of the progesterone receptor (PR) signaling pathway (AID 1346784; calls by dose curve; also: nearly all actives have a fitted effect of over 30% in size). In outline:
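Reporter assay, GripTite PR-UAS-bla HEK 293T cells: 16 hr exposure to DMSO-dissolved compounds at 37C, 5% CO2, in steroid-depleted (2% charcoal-stripped FBS) medium; beta-lactamase measured by FRET fluorescence.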

Experiment [4] in a line: qHTS assay to identify small molecule antagonists of the TGF-beta/Smad signaling pathway - cell viability counter screen (AID 1346824). Also: nearly all actives have a fitted effect of over 50% in size. Summed up:
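Cytotoxicity counter-screen run in the same wells as the beta-lactamase Smad reporter read: CellTiter-Glo luminescence after 30 min at room temperature. HEK 293T SBE-bla cells had 5 hr compound exposure at 37 C with TGF-beta1 (0.25 ng/mL stock).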

Experiment [5] in a line: Human pregnane X receptor (PXR) small molecule agonists, qHTS cell viability counter screen (AID 1346977). Also: nearly all actives have a fitted effect of over 50% in size. Also: potency is read from the fitted curve at half-maximal effect. In outline:
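In each well, the PXR reporter HepG2 line was checked for viability: CellTiter-Fluor reagent added 23hr post-dosing, fluorescence read after 1hr incubation at 37C.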

Experiment [6] can be described thus: Caspase-3/7 induction in HepG2 cells by small molecules, qHTS assay (AID 1346978). Also: nearly all actives have a fitted effect of over 15% in size. Summed up:
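Caspase-3/7 induction was measured by Caspase-Glo 3/7 luminescence (30 min, room temperature) after a 17 hr compound exposure of wild-type HepG2 cells seeded at 2,000 per well and pre-incubated 5 hr.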

Experiment [7] can be described thus: Caspase-3/7 induction in CHO-K1 cells by small molecules, qHTS cell viability counter screen (AID 1346979). Also: nearly all actives have a fitted effect of over 35% in size. Also: potency is read from the fitted curve at half-maximal effect. In outline:
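Following a 5hr settling period, CHO-K1 cells at 1,500 per well received DMSO-dissolved compounds. Cell viability was quantified 16hr later by CellTiter-Fluor fluorescence, measured after 1hr with reagent at 37C.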

Experiment [8] can be described thus: Caspase-3/7 induction in CHO-K1 cells by small molecules, qHTS assay (AID 1346980). Also: nearly all actives have a fitted effect of over 15% in size. Summed up: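 Luminescent Caspase-Glo 3/7 read (30min, room temperature) quantified apoptosis induction. Cells were wild-type CHO-K1, treated with compound for 17hr at 37 C and 5% CO2.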
Experiment [9] can be described thus: Caspase-3/7 induction in HepG2 cells by small molecules, qHTS cell viability counter screen (AID 1346981). Also: nearly all actives have a fitted effect of over 30% in size. Also: potency is read from the fitted curve at half-maximal effect. In outline: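 CellTiter-Fluor fluorescence measured viability in the same wells used for Caspase-Glo 3/7. HepG2 (wild type) at 2,000 cells/well were pre-incubated 5 hr, dosed, and given reagent at 16 hr, with 1 hr further at 37C.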
Experiment [10] addresses Nuclear receptor subfamily 1 group I member 2 (Homo sapiens) (UniProt O75469). Briefly: Human pregnane X receptor (PXR) small molecule agonists, qHTS assay (AID 1346982). Also: nearly all actives have a fitted effect of over 35% in size. Also: potency is read from the fitted curve at half-maximal effect. Summed up:
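Agonist mode: luminescence from ONE-Glo after 24 h compound exposure at 37C in HepG2 cells carrying hPXR-responsive CYP3A4 luciferase, plated in charcoal-stripped serum medium 5 h beforehand.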

A short description of experiment [11]: qHTS assay to identify small molecule agonists of the progesterone receptor (PR) signaling pathway - cell viability counter screen (AID 1346799; calls by dose curve; also: nearly all actives have a fitted effect of over 45% in size; also: potency is read from the fitted curve at half-maximal effect). In outline:
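Multiplexed viability read: CellTiter-Glo luminescence, 30 min RT, following LiveBLAzer FRET measurement on PR-UAS-bla HEK293T cells exposed to compounds 16 hr.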

The nature of experiment [12]: qHTS assay to identify small molecule agonists of the TGF-beta/Smad signaling pathway (AID 1346859; active = well fitted activation curve with a large enough effect in the signal ratio in the repeat runs, not every such curve was filed as active; the % refers to the signal ratio; also: series mostly up to about 77 µM). In outline: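 Screening used HEK 293T SBE-bla cells at 4,000/well. Test agents: 5 hr, 37 C. Detection: FRET substrate, 2 hr RT, then excitation 405 nm with emissions at 460 and 530 nm.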
The target in experiment [13] is Thyrotropin-releasing hormone receptor (Homo sapiens) (UniProt P34981). Briefly: qHTS assay to identify small molecule antagonists of the thyrotropin-releasing hormone receptor (TRHR) signaling pathway (AID 1346877; active = well fitted inhibition curve with a large enough effect in the repeat runs, not every such curve was filed as active; also: series mostly up to about 51 µM). In outline:
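Antagonist mode: after a 5 min room-temperature compound exposure, cells were stimulated with 1 nM (final) TRH. Dye-loaded TRHR-HEK293 cells were used, and calcium-dependent fluorescence was followed for 3 min, with 15-point titrations run in triplicate.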

The target is the same in experiment [14]. Briefly: qHTS assay to identify small molecule agonists of the thyrotropin-releasing hormone receptor (TRHR) signaling pathway (AID 1346891; calls by dose curve; also: series mostly up to about 58 µM). In outline: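 Readout was intracellular calcium fluorescence in TRHR-Hek293 cells. Cells were incubated 18 h, dye-loaded 2 h at 37 °C, and treated with compound in agonist mode.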
A short description of experiment [15]: qHTS assay to identify small molecule agonists of the TGF-beta/Smad signaling pathway - cell viability counter screen (AID 1346829). Also: top concentration of the series differs between compounds; nearly all actives have a fitted effect of over 45% in size. Summed up: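 In parallel with the Smad reporter read, viability of HEK 293T cells stably carrying SBE-bla is quantified by ATP luminescence following 5 hr compound treatment.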
The nature of experiment [16]: qHTS assay to identify small molecule antagonists of the progesterone receptor (PR) signaling pathway - cell viability counter screen (AID 1346798). Also: series mostly up to about 92 µM; nearly all actives have a fitted effect of over 50% in size. Summed up:
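In the same plates used for the beta-lactamase readout, cell viability of compound- and R5020-treated PR-UAS-bla HEK293T cells (16 hr, 37C) was assessed by CellTiter-Glo luminescence.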

Experiment [17] deals with Progesterone receptor (Homo sapiens) (UniProt P06401). Briefly: qHTS assay to identify small molecule antagonists of the progesterone receptor (PR) signaling pathway (AID 1346795; active = well fitted inhibition curve with a large enough effect in the signal ratio in the repeat runs, not every such curve was filed as active; the % refers to the signal ratio; also: potency is read from the fitted curve at half-maximal effect). Summed up: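 Stimulus R5020 at 1 nM final; cells HEK293T PR-UAS-bla; medium with 2% charcoal-stripped FBS; compound exposure 16 hr at 37C, 5% CO2; detection by FRET beta-lactamase substrate, 2 hr, room temperature.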

Where “and” joins values, the source holds several entries; their conditions need not be identical. Identical values can stand only once. Results filed as inconclusive are left out. More than one record can exist for a structure, and the calls need not agree. Calls of active or inactive are those of the source. Unless noted, calls follow the shape of the dose curve; as a rule, active = well fitted curve in the direction sought with a large enough effect in the repeat runs; inconclusive = weak or mixed curves; inactive = no such curve, though single readings can be large; an effect the other way counts as inactive or inconclusive.

Sequence of Nuclear receptor subfamily 1 group I member 2 (Homo sapiens) (O75469 whole entry, looked up): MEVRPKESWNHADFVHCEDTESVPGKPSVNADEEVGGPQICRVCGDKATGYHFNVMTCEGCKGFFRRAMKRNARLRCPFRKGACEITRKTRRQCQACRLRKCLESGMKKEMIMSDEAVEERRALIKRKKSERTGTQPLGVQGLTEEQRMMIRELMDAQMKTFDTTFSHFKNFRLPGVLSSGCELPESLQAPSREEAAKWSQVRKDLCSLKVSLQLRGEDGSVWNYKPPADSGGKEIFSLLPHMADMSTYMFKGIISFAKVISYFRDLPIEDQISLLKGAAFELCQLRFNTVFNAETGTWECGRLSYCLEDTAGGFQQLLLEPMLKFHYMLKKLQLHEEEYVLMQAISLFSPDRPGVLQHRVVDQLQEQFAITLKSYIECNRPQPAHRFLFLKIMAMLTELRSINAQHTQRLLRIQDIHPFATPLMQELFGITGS
Sequence of Progesterone receptor (Homo sapiens) (P06401 whole entry, looked up): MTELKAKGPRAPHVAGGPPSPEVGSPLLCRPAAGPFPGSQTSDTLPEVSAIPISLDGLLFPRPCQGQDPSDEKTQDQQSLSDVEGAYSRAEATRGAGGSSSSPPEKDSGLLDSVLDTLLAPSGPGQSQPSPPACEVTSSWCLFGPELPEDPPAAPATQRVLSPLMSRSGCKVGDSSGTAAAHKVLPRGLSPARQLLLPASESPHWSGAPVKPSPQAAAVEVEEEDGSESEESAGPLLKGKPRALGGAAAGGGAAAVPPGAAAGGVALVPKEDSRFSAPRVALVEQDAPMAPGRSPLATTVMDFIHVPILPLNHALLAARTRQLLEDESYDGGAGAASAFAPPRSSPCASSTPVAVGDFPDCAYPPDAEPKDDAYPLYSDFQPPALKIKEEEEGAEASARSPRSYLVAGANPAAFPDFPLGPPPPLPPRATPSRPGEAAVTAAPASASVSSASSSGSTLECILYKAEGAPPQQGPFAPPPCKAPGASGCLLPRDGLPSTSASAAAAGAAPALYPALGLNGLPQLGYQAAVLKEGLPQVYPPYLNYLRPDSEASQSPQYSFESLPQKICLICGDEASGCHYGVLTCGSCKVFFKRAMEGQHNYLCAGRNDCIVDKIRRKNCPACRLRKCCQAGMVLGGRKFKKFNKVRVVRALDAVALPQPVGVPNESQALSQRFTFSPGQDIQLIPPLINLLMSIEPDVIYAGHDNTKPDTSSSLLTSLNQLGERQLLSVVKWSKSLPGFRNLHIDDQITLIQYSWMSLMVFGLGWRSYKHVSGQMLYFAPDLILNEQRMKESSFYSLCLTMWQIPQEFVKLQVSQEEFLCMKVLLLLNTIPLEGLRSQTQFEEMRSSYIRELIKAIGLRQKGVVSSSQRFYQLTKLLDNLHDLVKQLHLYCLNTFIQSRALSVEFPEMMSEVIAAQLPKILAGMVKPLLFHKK
Sequence of Thyrotropin receptor (Homo sapiens) (P16473 whole entry, looked up): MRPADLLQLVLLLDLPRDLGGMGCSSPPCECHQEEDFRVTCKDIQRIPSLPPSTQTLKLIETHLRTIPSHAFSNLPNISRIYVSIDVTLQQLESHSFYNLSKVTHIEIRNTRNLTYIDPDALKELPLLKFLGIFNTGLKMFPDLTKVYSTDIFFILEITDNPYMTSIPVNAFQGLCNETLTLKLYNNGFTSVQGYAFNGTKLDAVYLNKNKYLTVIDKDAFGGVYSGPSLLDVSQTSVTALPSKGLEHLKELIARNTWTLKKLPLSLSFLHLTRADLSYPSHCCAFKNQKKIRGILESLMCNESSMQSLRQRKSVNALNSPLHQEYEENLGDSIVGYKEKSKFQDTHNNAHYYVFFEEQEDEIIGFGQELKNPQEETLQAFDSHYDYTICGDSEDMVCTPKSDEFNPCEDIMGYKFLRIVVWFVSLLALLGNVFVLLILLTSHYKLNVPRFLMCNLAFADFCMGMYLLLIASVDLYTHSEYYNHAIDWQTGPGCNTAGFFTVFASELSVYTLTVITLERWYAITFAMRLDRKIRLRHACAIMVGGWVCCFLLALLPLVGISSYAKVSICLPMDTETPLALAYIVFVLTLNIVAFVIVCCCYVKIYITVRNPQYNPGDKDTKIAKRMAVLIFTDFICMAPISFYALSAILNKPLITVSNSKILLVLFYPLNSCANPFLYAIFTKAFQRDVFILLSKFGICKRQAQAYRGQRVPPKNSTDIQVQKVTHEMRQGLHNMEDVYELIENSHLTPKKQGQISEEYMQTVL
Sequence of Thyrotropin-releasing hormone receptor (Homo sapiens) (P34981 whole entry, looked up): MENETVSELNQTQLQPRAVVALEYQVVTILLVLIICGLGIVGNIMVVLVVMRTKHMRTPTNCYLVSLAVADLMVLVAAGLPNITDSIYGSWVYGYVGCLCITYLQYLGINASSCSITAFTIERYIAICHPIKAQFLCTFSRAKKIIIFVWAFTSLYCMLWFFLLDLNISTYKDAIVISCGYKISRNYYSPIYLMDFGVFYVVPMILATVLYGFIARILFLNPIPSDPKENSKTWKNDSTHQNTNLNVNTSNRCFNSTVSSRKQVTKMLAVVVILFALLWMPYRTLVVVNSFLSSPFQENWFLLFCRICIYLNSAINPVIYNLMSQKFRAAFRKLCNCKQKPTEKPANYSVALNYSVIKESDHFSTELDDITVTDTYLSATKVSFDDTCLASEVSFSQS

Regarding `O=C(N[C@H](c1ccccc1)[C@@H]1CN2CCC1CC2)c1c(Cl)ccc(C(F)(F)F)c1Cl`, the Potency entry in [1], in [2], in experiment [3], in experiment [4], in experiment [6] and in [8] was “inactive” each time. Moreover, in experiment [10], the Potency result is “inactive”. The Potency is 49.3 µM (active) in [5], 78.1 µM (active) in experiment [7] and 55.3 µM (active) in experiment [9].
Take `CCCC(=O)Cl`: the Potency entry in [1], in experiment [2], in experiment [3], in experiment [11], in experiment [4] and in experiment [13] was “inactive” throughout. Also, the Potency result in experiment [14], in [5], in experiment [6], in [7], in experiment [8] and in experiment [9] was “inactive” throughout. Further, the Potency result in [10] was “inactive”. Besides, the compound was called inactive in experiment [12].
Consider `CCOP(=S)(OCC)Oc1nc(Cl)c(Cl)cc1Cl`, for which the Potency was 27.4 µM (active) and 54.5 µM (active) in experiment [1]; 61.3 µM (active) and inactive in experiment [11]. Besides, the Potency result in experiment [2], in experiment [3], in experiment [4], in [15], in [13] and in experiment [14] was “inactive” throughout. Further, the Potency entry in experiment [5], in [6], in experiment [7], in [8] and in experiment [9] was “inactive” throughout. Also, in experiment [12], the call was inactive.
`Cc1ccccc1C(=O)Nc1cccc(OC(C)C)c1`: the Potency result in experiment [1], in experiment [2], in experiment [3], in [4], in experiment [13] and in experiment [14] was “inactive” each time. Further, the Potency result in experiment [5], in experiment [6], in experiment [8] and in experiment [9] was “inactive” in each case. In addition, in experiment [12], the outcome was inactive. In addition, in [10], the Potency is 13.7 µM (active).
In the case of `CCOC(=O)CBr`, the Potency result in experiment [1], in experiment [2], in experiment [3], in experiment [11], in experiment [4] and in experiment [13] was “inactive” each time. Further, the Potency entry in experiment [5], in [6], in experiment [7], in [8], in experiment [9] and in experiment [10] was “inactive” throughout. Also, the compound was called inactive in experiment [12].
Take `COCCOCCO`: the Potency result in experiment [1], in [2], in experiment [3], in experiment [5], in [6] and in experiment [8] was “inactive” in each case. In addition, in [9], the Potency entry was “inactive”. Besides, the Potency in [10] is 27.3 µM (active).
As for `COC(=O)C(C)N(C(=O)Cc1ccccc1)c1c(C)cccc1C` (stereo unspecified), the Potency result in experiment [1], in [2], in experiment [3], in experiment [16], in experiment [4] and in [15] was “inactive” each time. Moreover, the Potency result in experiment [13], in experiment [5], in [6], in experiment [7], in experiment [8] and in experiment [9] was “inactive” each time. In addition, the Potency in experiment [10] is 10.9 µM (active).
Take `Oc1ccc(Cl)c(Cl)c1Cl`: the Potency result in experiment [1], in experiment [2], in [3], in [4], in experiment [15] and in experiment [13] was “inactive” throughout. For the same compound, the Potency entry in experiment [14] and in experiment [8] was “inactive” each time. For the same compound, the outcome in [12] was inactive. Further, in experiment [10], the Potency was 63.4 µM (active).
On to `COP(=S)(OC)Oc1cc(Cl)c(I)cc1Cl`, for which the Potency result in [1], in [2], in experiment [4], in experiment [15], in [6] and in experiment [7] was “inactive” each time. For the same compound, the Potency entry in experiment [8], in experiment [9] and in experiment [10] was “inactive” throughout. Moreover, the Potency in experiment [17] is 21.7 µM (active). Further, in experiment [12], the compound was classed as inactive.
As for `O=S(=O)(O)C(F)(F)C(F)(F)C(F)(F)C(F)(F)F`, the Potency entry in experiment [1], in [2], in experiment [3], in [16], in experiment [4] and in [15] was “inactive” throughout. The Potency entry in [6], in experiment [8] and in experiment [10] was “inactive” each time. Further, the result in experiment [12] was inactive. Besides, in experiment [7], the Potency is 54.5 µM (active).

For the origin of these results see PubChem BioAssay (Tox21).
